From PubChem BioAssay
JMJD2E inh = JMJD2E (human) inhibition. B2RXH2. JMJD2E catalytic domain, FDH-coupled NADH fluorescence (FDH is formaldehyde dehydrogenase). Potency, µM (titrated, usually from 57.1 µM), without a hit: top-dose activity change, negative = inhibition, hits mostly inhibitors. 230,000 compounds, 1.6% hits;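 note: potency is the fitted concentration of half-maximal effect; 0% = wells with enzyme and -100% = buffer wells without enzyme; nearly all actives have a fitted effect of over 50% in size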
Target sequence (B2RXH2 1-337 limits assumed): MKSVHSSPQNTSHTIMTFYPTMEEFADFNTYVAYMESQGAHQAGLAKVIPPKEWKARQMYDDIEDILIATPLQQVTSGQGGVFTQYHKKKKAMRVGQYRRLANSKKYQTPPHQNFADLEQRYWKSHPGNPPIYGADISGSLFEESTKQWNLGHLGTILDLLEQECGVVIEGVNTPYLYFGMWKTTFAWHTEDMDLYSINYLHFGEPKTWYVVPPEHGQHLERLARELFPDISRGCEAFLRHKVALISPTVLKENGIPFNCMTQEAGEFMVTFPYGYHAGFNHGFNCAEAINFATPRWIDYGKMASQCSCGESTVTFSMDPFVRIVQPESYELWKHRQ
HTT cytoprotect = protects HTT-Q103 PC12 cells, measured by ATP. 230,000 compounds, 0.14% hits. PC12 HTT-Q103 induced, cytoprotection, ATP luminescence, 40 h. Potency, µM (top dose mostly 56.4 µM), inactives show cytoprotection (ATP increase), most hits filed as activators; active = well fitted curve in the direction sought with a large enough effect; inconclusive = small, poorly fitted or top-dose-only effect, or another doubt; inactive = no such curve, though single readings can be large; an effect the other way counts as inactive or inconclusive; note: potency is the fitted concentration of half-maximal effect; % of control where 0% means no effect; nearly all actives have a fitted effect of over 45% in size
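Huntington model: PC12 line, ecdysone-inducible HTTQ103 exon1–GFP, tebufenozide 100 nM. Test articles in a dose series. Endpoint luminescence from cellular ATP.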
HPGD block = HPGD (human) dehydrogenase inhibition. P15428. purified HPGD, NADH fluorescence kinetic, PGE2 substrate. Potency, µM, for inactives: top-dose activity change, negative = inhibition, hits mostly inhibitors. 150,000 compounds, 4.3% hits. AID 894; note: potency is the fitted concentration of half-maximal effect; % is set by controls: 0 for no effect and ±100 for the full control effect
Target sequence (P15428 whole entry, looked up): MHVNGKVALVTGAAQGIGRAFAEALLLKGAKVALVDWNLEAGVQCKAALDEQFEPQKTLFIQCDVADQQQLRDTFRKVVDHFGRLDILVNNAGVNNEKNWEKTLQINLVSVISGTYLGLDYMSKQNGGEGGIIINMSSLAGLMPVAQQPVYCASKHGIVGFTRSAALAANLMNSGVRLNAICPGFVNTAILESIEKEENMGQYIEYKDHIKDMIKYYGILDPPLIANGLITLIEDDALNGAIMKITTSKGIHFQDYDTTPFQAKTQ
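NADH formation kinetics: reaction with 30 uM PGE2 and 1 mM NAD+ (final), 20 nM enzyme, Tris-HCl pH 8 with Tween 20, after 15 min compound preincubation at room temperature. Fluorescence change, last versus first of five reads.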
HttQ103 aggreg = inhibitors of mutant huntingtin aggregate formation in PC12 cells; 220,000 compounds, 1.1% hits; AID 1688; PC12 HttQ103-GFP aggregates, Acumen cytometry, 40 h; Potency, µM (top dose mostly 46.1 µM), without a hit: at the top dose activity change, negative = inhibition, usual class: inhibitors; active = well fitted curve in the direction sought with a large enough effect; inconclusive = small, poorly fitted or top-dose-only effect, or another doubt; inactive = no such curve, though single readings can be large; an effect the other way counts as inactive or inconclusive; note: potency is the fitted concentration of half-maximal effect; % is set by controls: 0 for no effect and ±100 for the full control effect; nearly all actives have a fitted effect of over 60% in size
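PC12/HTTQ103-GFP, ecdysone-inducible; teb 100 nM; cpd qHTS titration; GFP aggregates read on laser cytometer, Ex 488/Em 500-530 nm.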
CBFb-RUNX1 inh = CBF-beta/RUNX1 interaction disruption; Q01196+Q13951; AlphaScreen CBFb-His/RUNX1-biotin binding, biochemical; Potency, µM (titrated, usually from 59.8 µM), for the others: top-dose activity, negative = inhibition, hits mostly inhibitors; 230,000 tested, under 10 active; active = well fitted curve in the direction sought with a large enough effect; inconclusive = small, poorly fitted or top-dose-only effect, or another doubt; inactive = no such curve, though single readings can be large; an effect the other way counts as inactive or inconclusive; note: % of control where 0% means no effect
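AlphaScreen proximity signal reports loss of binding between His-tagged CBF-beta and biotin-labelled RUNX1, each at 30 nM. Proteins are pre-associated for 20 minutes, compounds added for 15 minutes, then beads for 90 minutes, all at ambient temperature.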
ALDH1A1 inh = ALDH1A1 (human) enzyme inhibition; Purified ALDH1A1, NADH fluorescence, propionaldehyde substrate; Potency, µM (highest dose often 75.3 µM), for inactives: top-dose activity, negative = inhibition, hits mostly inhibitors; 220,000 compounds, 7.3% hits; AID 1030;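 note: potency is the fitted concentration of half-maximal effect; plate controls were no enzyme wells and a reference inhibitor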
* hit, by the source's call; ? = inconclusive; . = not tested or not shown; [ ] = dose if it differs, or a comment. Sampled rows, rich in hits. Any-hit rate of the full collection: about 9.8%. Unless noted, calls come from the whole dose curve; as a rule, active = well fitted inhibition curve with a large enough effect (not every such curve was filed as active); inconclusive = small, poorly fitted or top-dose-only effect, or another doubt; inactive = no such curve, though single readings can be large or run the other way.

SMILES	JMJD2E inh	HTT cytoprotect	HPGD block	HttQ103 aggreg	CBFb-RUNX1 inh	ALDH1A1 inh
COc1cc(Cl)ccc1NC(=S)N(CCN1CCOCC1)C1CCN(C(C)=O)CC1	-0.3%	-11.6%	.	-10.2%	-2.0%	-0.2%
CC(=O)Nc1ccc(S(=O)(=O)Nc2nc3ccccc3nc2N2CCc3ccccc3C2)cc1	-6.1%	-66.3%[10 µM]	-23.7%	9.0%	-4.1%	11.2µM*
Cn1cc(SCC(=O)NCC2CCCO2)c2ccccc21 (configuration not stated)	-1.7%	-3.0%	28.2µM*	-12.7%	4.2%	1.7%
O=C(COC(=O)c1ccc2c(c1Cl)C(=O)c1ccccc1C2=O)NC1CC1	4.7%	31.3%[10 µM]	7.94µM*	-6.5%	?	?
Cc1ccc(NCc2ccccc2OCc2ccccc2F)cc1	1.7%	-31.7%	-21.6%	?	?	0.4%
CC(=O)c1cccc(NC(=S)NC(=O)CC(C)C)c1	-5.9%	20.8%	15.8µM*	-3.2%	3.7%	4.1%
COc1ncc2nc(-c3cc(F)cc(F)c3)c(=O)n(C3CC3)c2n1	.	-31.6%	-16.1%	.	.	?
CCOC(=O)c1ccoc1CSCc1ccc(C(=O)OC)o1	-12.8%	-8.1%	-18.2%	6.0%	-0.8%	25.1µM*
N=c1n(CCN2CCCCC2)c2ccccc2n1CC(=O)c1ccc(Cl)c(Cl)c1	?	15.4%[10 µM]	.	24.6%[9.22 µM]	10.1%	.
Cc1cc(=O)n(CC(=O)O)c2ccccc12	?	9.7%[10 µM]	.	-4.3%[9.22 µM]	8.9%	-5.6%
COc1ccc(S(=O)(=O)Nc2ccccc2SC)cc1C	2.6%	-0.9%[10 µM]	-7.3%	?	16.0%	?
CCOC(=O)C12CC1/C(=N\O)c1ccccc1O2 (configuration not stated)	.	-10.9%	.	.	10.6%	-5.1%
Cn1c(-c2ccc3c(c2)OCO3)cnc1NCc1ccc(Cl)cc1	?	-15.2%	?	-22.3%	-6.3%	?
COc1ccc(N=C2SC(C(=O)N3CCN(c4ccc([N+](=O)[O-])cc4)CC3)CC(=O)N2C)cc1 (configuration not stated)	-13.9%	-56.5%	.	5.2%	4.5%	10µM*
COc1ccc(CNC(=O)C(c2ccncc2)N(C(=O)Cc2cccs2)c2ccccc2C)cc1 (configuration not stated)	0.1%	11.8%[10 µM]	-3.2%	15.2%	6.1%	?
COc1ccc(CNC(=O)c2cc3c(C)nc4ccccc4c3o2)c(OC)c1	18.5%	6.6%	14.2%	3.98µM*	-1.6%	9.7%
O=c1c2c(n3cnnc3n1-c1ccccc1)-c1ccccc1CC21CCCCC1	-11.8%	-26.5%	-16.7%	12.1%	2.2%	20µM*
CCCOC(=O)c1ccc(N)cc1	.	-31.9%	.	10.0%	.	.
CCOC(=O)CN1C(=O)C(O)(CC(=O)c2ccco2)c2ccccc21 (configuration not stated)	2.7%	0.3%	-8.8%	6.9%	-2.2%	0.159µM*
NC(N)=NS(=O)(=O)c1ccc(NC(=S)NC(=O)c2sc3ccccc3c2Cl)cc1	-3.5%	13.5%[10 µM]	-6.6%	-2.5%	-0.5%	?
COc1cc(OC)c(OC)cc1/C=N/NC(=O)c1cc(-c2cccn2C)n[nH]1	?	-6.2%	?	8.2%	-21.4%	-7.9%
COC(=O)c1ccc(-n2c(C)cc(C(=O)COC(=O)CNS(=O)(=O)c3ccc(C)cc3)c2C)cc1	-3.9%	38.9%[10 µM]	-9.2%	-12.9%	18.7%	?
CS(=O)Cc1cc(Sc2ccccc2)nc(-c2cccnc2)n1 (configuration not stated)	8.9%	-24.4%	.	6.2%	10.4%	?
NC(=O)[C@H]1CC2(CC(c3cccc(NC(=O)COc4ccc(Cl)cc4)c3)=NO2)CN1C(=O)Cc1ccc([N+](=O)[O-])cc1 (some centres not stated)	-12.4%	-4.9%[10 µM]	.	-14.4%[9.22 µM]	?	.
CC1CCN(C(=O)CCc2nc3cc(S(=O)(=O)N(C)C)ccc3n2C)CC1	2.1%	1.7%	-6.7%	-5.4%	-2.2%	11.2µM*
SMILES	JMJD2E inh	HTT cytoprotect	HPGD block	HttQ103 aggreg	CBFb-RUNX1 inh	ALDH1A1 inh
CCOc1ccc(C(=O)N/N=C/c2c(C)[nH]c(=O)[nH]c2=O)cc1	?	7.3%[10 µM]	.	-28.5%[9.22 µM]	1.6%	.
COc1ccc(-c2nn(-c3ccccc3)cc2C(=O)NC(=S)NNC(=O)c2ccncc2)cc1	?	17.1%	.	10µM*	?	?
COc1ccc(C2CCCN2C(=S)Nc2cccc(C)c2C)cc1OC (configuration not stated)	6.6%	-32.1%	.	-5.6%	1.8%	3.6%
COC(=O)C/C=C\[C@@H](C)[C@@H]1C=C[C@H](OC(C)=O)[C@H](COC(C)=O)O1	.	-32.1%[10 µM]	.	.	15.5%[13.1 µM]	-8.9%[13.5 µM]
C/C(=C1/SC(=S)N(CCC(=O)O)C1=O)c1ccc(O)cc1	-8.1%	-10.6%	17.8µM*	5.8%	-9.4%	?
CC(=O)Nc1ccc(S(=O)(=O)N2CCN(CCN3CCOCC3)CC2)cc1Cl	1.0%	-17.0%[10 µM]	.	3.1%[9.22 µM]	6.8%	.
Cc1ccc2cc(CN(Cc3nnnn3C3CCCC3)C3CCCCC3)c(=O)[nH]c2c1C	-6.9%	32.6%	-7.5%	-4.6%	2.6%	7.94µM*
c1cncc(-c2csc(NCc3ccco3)n2)c1	9.0%	-10.0%	14.1µM*	-15.8%	-2.9%	?
Cc1cc(C)n(-c2nnc3c4ccccc4n(C)c3n2)n1	-4.7%	-40.6%[10 µM]	.	-18.1%[9.22 µM]	?	.
CN(CCOC(=O)c1ccc2c(c1)OCCO2)Cc1ccccc1	-0.7%	10.5%	-5.0%	7.4%	3.1%	8.4%
COc1ccc(C)cc1N=Nc1ccc(O)c2ncccc12	25.1µM*	-135.9%	.	?	?	-3.5%
O=C1C2C3C=CC(CO)(O3)C2C(=O)N1c1ccc(-c2ccccc2)cc1 (configuration not stated)	-11.8%	-39.9%	1.41µM*	4.7%	3.8%	0.126µM*
CCN(CC)CC(=O)Nc1ccc2c(c1)Nc1ccccc1CC2	-7.8%	-45.9%[0.074 µM]	-17.5%	-0.7%	-15.3%	20µM*
O=C(COc1ccccc1)NCC(=O)N/N=C/c1ccco1	4.5%	-4.3%[10 µM]	?	-1.3%	?	11.9µM*
CSc1ccccc1NS(=O)(=O)c1ccccc1	0.7%	-7.8%	-8.4%	-7.6%	1.3%	8.91µM*
O=C(NCc1ccccc1Cl)c1ccc2c(c1)SC1=NS(=O)(=O)CCN12	11.6%	-28.0%	.	-14.1%	-2.3%	4.47µM*
O=C(c1csc(Nc2ccccc2Cl)n1)N1CCCC1	-17.9%	-9.5%[10 µM]	15.8µM*	-2.5%	-2.9%	22.4µM*
